# Compounds without any hit were thinned out: in the full panel of roughly 83,000, 20% have a hit.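 Testing used 96-well plates and a 48-hour single-concentration exposure. Example: -40 means 40% of the starting cells died.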 A number with no mark means an inactive call. Activity calls are given as the source filed them. How the source made its calls: active means growth percent below 10; inactive means the rest.
# Test system: OVCAR-4 ovarian
# Assay: NCI-60 one-dose screen, 48 h (100 = growth as untreated, 0 = no growth, -100 = all killed)
# Settings: 10 µM unless noted
row,Structure (SMILES),growth
1,COc1cc(C2CC(c3ccccc3)=NN2C=O)ccc1Oc1nc2c(c(=O)n(C)c(=O)n2C)n1C (stereo unspecified),65.3%
2,COc1ccc2[nH]cc(C3(c4c[nH]c5ccc(OC)cc45)C(=O)Nc4ccc(F)cc43)c2c1,86.7%
3,CC1=CC(=O)OC1C/C=C(\C)CCC1[C@@]2(C)CCC[C@@](C)(C(=O)O)C2CC[C@@]1(C)O (stereo partly specified),75.5%
4,CC1=C(/C=C/C(C)=C/C=C(C(=O)O)\C(C)=C\C(=O)O)C(C)(C)CCC1,115%
5,CCN(CCC#N)c1ccccc1,100%
6,CCCCOC(=O)c1cc(O)c(O)c(O)c1,58.9%
7,COc1cccc(-c2nc3sccn3c2-c2ccnc(NCCN3CCCNS3(=O)=O)n2)c1,81.5%
8,CC(=O)Oc1ccccc1C(=O)Nc1ncc([N+](=O)[O-])s1,55.2%
9,Cc1ccc([C@H]2c3[nH]c4ccccc4c3C[C@H]3C(=O)N(CCCCCCC(=O)NO)CC(=O)N23)cc1,59.2%
10,COc1ccc(-c2cc(-c3cn(-c4cccc(Cl)c4)nc3-c3ccc(OC)cc3)[nH]c(=S)n2)cc1,75.8%
11,CCn1c(Cc2ccccc2Nc2c(Cl)cccc2Cl)nnc1SCC(=O)Nc1ccccc1C(F)(F)F,79%
12,COc1cc(/C=C/c2cc(/C=C/c3ccc(O)c(OC)c3)n(C(=O)c3ccccc3Br)n2)ccc1O,49.8%
13,CCOC(=O)C(Cc1ccccc1)n1c(O)c(/C=N/c2ncc(Cc3ccc(Cl)cc3Cl)s2)sc1=S (stereo unspecified),25.6%
14,Cc1nn(-c2cccc(Cl)c2)c(C)c1N=Nc1ccc(Br)cc1,94.5%
15,O=C(N/N=C\c1cc(Br)ccc1O)c1ccncc1,36.8%
16,CC(C)OC1OC(OC(C)C)C(OC(C)C)OC1OC(C)C (stereo unspecified),88.9%
17,COc1ccc2c(c1)C1=NN(C(=O)CO)[C@H](c3ccc(OC(F)(F)F)cc3)[C@@H]1CC2,89.5%
18,Cn1c(-c2ccccc2)cc(=O)n1-c1ccccc1,103%
19,CC(C)(C)c1ccc(C(=O)Nc2sc3cc(O)ccc3c2C(N)=O)cc1,72.1%

row,Structure (SMILES),growth
1,O=C1N(Cc2ccccc2Cl)c2ccccc2C12NN=C(c1ccccc1)S2 (stereo unspecified),51.8%
2,CC(=O)c1ccc(N2C(=O)c3ccc(Oc4ccccc4)cc3C2=O)cc1,108%
3,CC1CCCN(CCCCOc2ccc(-c3ccc(C#N)cc3)cc2)C1 (stereo unspecified),93.8%
4,CNC(=O)c1c(NC(=O)c2cccc(C(F)(F)F)c2)sc2c1CCC(=O)C2,-81.5% (active)
5,OC(COCc1ccccc1)COCc1ccccc1,107%
6,CN1CCCN(CCNc2nccc(-c3c(-c4cccc(O)c4)nc4sccn34)n2)S1(=O)=O,51.5%
7,CC(=O)NC1C(O[C@H]2C[C@H]3[C@@H]4CC=C5C[C@@H](O)CC[C@]5(C)[C@H]4CC[C@]3(C)[C@H]2[C@H](C)C(=O)CCC(C)C)OCC(O)C1O (stereo partly specified),87.8%
8,CN(C)c1nc(-c2cccs2)n2nc(-c3ccc(Cl)cc3)cc2n1,-39.5% (active)
9,O=C1NN(C(=O)c2ccccc2)C(c2ccc(Cl)c(Cl)c2)=C/C1=C\c1ccccc1[N+](=O)[O-],12.2% [6.75 µM]
10,COc1ccc(C(=O)OC2C(OC3C(O)COC(O[C@H]4C[C@H]5[C@@H]6CC=C7C[C@@H](O)CC[C@]7(C)[C@H]6CC[C@]5(C)[C@H]4[C@H](C)C(=O)CCC(C)C)C3OC(=O)C(C)C)OCC(O)C2O)cc1 (stereo partly specified),60.9%
11,CCSCC1CC(O)(c2ccccc2)C(c2ccccc2)C(c2ccc(F)cc2)O1 (stereo unspecified),-9.01% (active)
12,Nc1c(N)c2ccccc2c2ccccc12,96.5%
13,Cc1csc(N/N=C/c2ccncc2)n1,116%
14,COc1ccc(-c2cc(C(=O)Nc3ccc(C)cc3)nc3[nH]c(=O)sc23)cc1,71.7%
15,COc1ccccc1-[n+]1cc(-c2ccc(-c3ccccc3)cc2)n2c1CCCCC2,20.2%
16,COc1ccc(/C=N/NC(N)=S)c(OC)n1,93.9%
17,Nc1c(Br)cc2c(c1Br)Cc1cc(Cl)ccc1-2,95.1%
18,Nc1nc(NC2CC2)cc(-c2cccc(Cl)c2Cl)n1,73.4%
19,COc1cc2c(c(OC)c1O)C(=O)C(OC)C(c1ccc(O)c(O)c1)O2 (stereo unspecified),37.8%

# Test system: SK-OV-3 ovarian
# Assay: as above
# Settings: 10 µM unless noted
row,Structure (SMILES),growth
1,COc1cc(C2CC(c3ccccc3)=NN2C=O)ccc1Oc1nc2c(c(=O)n(C)c(=O)n2C)n1C (stereo unspecified),125%
2,COc1ccc2[nH]cc(C3(c4c[nH]c5ccc(OC)cc45)C(=O)Nc4ccc(F)cc43)c2c1,94.5%
3,CC1=CC(=O)OC1C/C=C(\C)CCC1[C@@]2(C)CCC[C@@](C)(C(=O)O)C2CC[C@@]1(C)O (stereo partly specified),98.1%
4,CC1=C(/C=C/C(C)=C/C=C(C(=O)O)\C(C)=C\C(=O)O)C(C)(C)CCC1,103%
5,CCN(CCC#N)c1ccccc1,114%
6,CCCCOC(=O)c1cc(O)c(O)c(O)c1,85.1%
7,COc1cccc(-c2nc3sccn3c2-c2ccnc(NCCN3CCCNS3(=O)=O)n2)c1,54.8%
8,CC(=O)Oc1ccccc1C(=O)Nc1ncc([N+](=O)[O-])s1,85.5%
9,Cc1ccc([C@H]2c3[nH]c4ccccc4c3C[C@H]3C(=O)N(CCCCCCC(=O)NO)CC(=O)N23)cc1,63.3%
10,COc1ccc(-c2cc(-c3cn(-c4cccc(Cl)c4)nc3-c3ccc(OC)cc3)[nH]c(=S)n2)cc1,90.1%
11,CCn1c(Cc2ccccc2Nc2c(Cl)cccc2Cl)nnc1SCC(=O)Nc1ccccc1C(F)(F)F,96.1%
12,COc1cc(/C=C/c2cc(/C=C/c3ccc(O)c(OC)c3)n(C(=O)c3ccccc3Br)n2)ccc1O,16.6%
13,CCOC(=O)C(Cc1ccccc1)n1c(O)c(/C=N/c2ncc(Cc3ccc(Cl)cc3Cl)s2)sc1=S (stereo unspecified),0.0373% (active)
14,Cc1nn(-c2cccc(Cl)c2)c(C)c1N=Nc1ccc(Br)cc1,92.3%
15,O=C(N/N=C\c1cc(Br)ccc1O)c1ccncc1,38.3%
16,CC(C)OC1OC(OC(C)C)C(OC(C)C)OC1OC(C)C (stereo unspecified),113%
17,COc1ccc2c(c1)C1=NN(C(=O)CO)[C@H](c3ccc(OC(F)(F)F)cc3)[C@@H]1CC2,96.3%
18,Cn1c(-c2ccccc2)cc(=O)n1-c1ccccc1,110%
19,CC(C)(C)c1ccc(C(=O)Nc2sc3cc(O)ccc3c2C(N)=O)cc1,115%

row,Structure (SMILES),growth
1,O=C1N(Cc2ccccc2Cl)c2ccccc2C12NN=C(c1ccccc1)S2 (stereo unspecified),83.2%
2,CC(=O)c1ccc(N2C(=O)c3ccc(Oc4ccccc4)cc3C2=O)cc1,108%
3,CC1CCCN(CCCCOc2ccc(-c3ccc(C#N)cc3)cc2)C1 (stereo unspecified),95.3%
4,CNC(=O)c1c(NC(=O)c2cccc(C(F)(F)F)c2)sc2c1CCC(=O)C2,-5.12% (active)
5,OC(COCc1ccccc1)COCc1ccccc1,103%
6,CN1CCCN(CCNc2nccc(-c3c(-c4cccc(O)c4)nc4sccn34)n2)S1(=O)=O,15.5%
7,CC(=O)NC1C(O[C@H]2C[C@H]3[C@@H]4CC=C5C[C@@H](O)CC[C@]5(C)[C@H]4CC[C@]3(C)[C@H]2[C@H](C)C(=O)CCC(C)C)OCC(O)C1O (stereo partly specified),37.9%
8,CN(C)c1nc(-c2cccs2)n2nc(-c3ccc(Cl)cc3)cc2n1,-54.2% (active)
9,O=C1NN(C(=O)c2ccccc2)C(c2ccc(Cl)c(Cl)c2)=C/C1=C\c1ccccc1[N+](=O)[O-],37.1% [6.75 µM]
10,COc1ccc(C(=O)OC2C(OC3C(O)COC(O[C@H]4C[C@H]5[C@@H]6CC=C7C[C@@H](O)CC[C@]7(C)[C@H]6CC[C@]5(C)[C@H]4[C@H](C)C(=O)CCC(C)C)C3OC(=O)C(C)C)OCC(O)C2O)cc1 (stereo partly specified),-21.1% (active)
11,CCSCC1CC(O)(c2ccccc2)C(c2ccccc2)C(c2ccc(F)cc2)O1 (stereo unspecified),6.98% (active)
12,Nc1c(N)c2ccccc2c2ccccc12,102%
13,Cc1csc(N/N=C/c2ccncc2)n1,101%
14,COc1ccc(-c2cc(C(=O)Nc3ccc(C)cc3)nc3[nH]c(=O)sc23)cc1,68.4%
15,COc1ccccc1-[n+]1cc(-c2ccc(-c3ccccc3)cc2)n2c1CCCCC2,-18.1% (active)
16,COc1ccc(/C=N/NC(N)=S)c(OC)n1,114%
17,Nc1c(Br)cc2c(c1Br)Cc1cc(Cl)ccc1-2,82.5%
18,Nc1nc(NC2CC2)cc(-c2cccc(Cl)c2Cl)n1,64.7%
19,COc1cc2c(c(OC)c1O)C(=O)C(OC)C(c1ccc(O)c(O)c1)O2 (stereo unspecified),46.5%

# — PubChem BioAssay (NCI)
